S1P4 antagonist – S1P4 receptor antagonists, primary screen, cell-based; inhibition, % at 4.98 µM; hit rate 0.26% among 220,000; S1P4-expressing cells, antagonist mode, reporter read-out; Sphingosine 1-phosphate receptor 4 (Homo sapiens), O95977; AID 1510, 2009; in the data active = inhibition above about 29%
Target sequence (O95977 whole entry, looked up): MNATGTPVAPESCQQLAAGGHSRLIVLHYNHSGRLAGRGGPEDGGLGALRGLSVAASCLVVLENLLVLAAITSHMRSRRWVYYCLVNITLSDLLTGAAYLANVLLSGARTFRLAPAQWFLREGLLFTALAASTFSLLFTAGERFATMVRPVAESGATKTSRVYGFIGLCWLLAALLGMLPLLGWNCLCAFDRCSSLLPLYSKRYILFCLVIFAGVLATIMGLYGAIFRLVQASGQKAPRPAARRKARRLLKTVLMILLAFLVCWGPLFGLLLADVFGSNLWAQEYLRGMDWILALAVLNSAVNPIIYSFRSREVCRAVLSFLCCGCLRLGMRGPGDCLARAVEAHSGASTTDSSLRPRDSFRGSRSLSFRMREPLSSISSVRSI
S1P4 ag – S1P4 receptor agonists, primary screen, cell-based; AID 1509, 2009; S1P4-expressing cell line, agonist reporter assay; Sphingosine 1-phosphate receptor 4 (Homo sapiens), O95977; hit rate 0.35% among 220,000; activation, % at 4.98 µM; in the data active = activation above about 11%
CHOP inhibitor – inhibitors of CHOP promoter induction, primary screen, cell-based, unfolded protein response, luciferase reporter; CHO-K1 CHOP-promoter luciferase, tunicamycin-induced, 15-18 h; inhibition, % at 10 µM; hit rate 3.8% among 220,000; AID 2732, 2010;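 active = compounds that reduced the stress-induced luciferase reporter signal by more than about 70% of percent inhibition, limit read from the data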
Hsp70 activator – Hsp70 transcriptional activators, primary screen, cell-based, HeLa, Hsp70 promoter luciferase, luminescence, 10 µM; AID 1203, 2008; HeLa Hsp70 promoter luciferase reporter; scaled: vehicle 0, proteasome-inhibitor control 100%; hit rate 0.04% among 200,000; activation, % at 10 µM;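 active = activation above the mean across all tested compounds plus 3 SD, cutoff set per campaign, cut at about 5.5% in these data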
S1P4 agonist cf – S1P4 receptor agonists, retest, confirmation, cell-based, high throughput; activation, % at 4.98 µM; AID 1523, 2009; hit rate 7% among 740; S1P4 agonist cell-based reporter assay; shares compounds with S1P4 ag; in the data active = activation above about 12%
S1P1 agonist – S1P1 receptor agonists, human, counter-screen for S1P4 agonist project, cell-based; shares compounds with S1P4 ag; S1P1 agonist cell-based assay, activation; activation, % at 4.98 µM; hit rate 4% among 740; AID 1563, 2009; in the data active = activation above about 21%
Of the large screens only hits and unclear results are named; the others gave an inactive call (follow-up assays come after a bar, where shown). An excerpt weighted towards active compounds, which were near 4.2% of everything screened.

C=Cn1cc[n+](CC(=O)c2ccc(C)cc2)c1	S1P4 ag 18 | S1P4 agonist cf inactive | S1P1 agonist inactive
CNC(=O)c1cccnc1Nc1cccc(C(F)(F)F)c1	S1P4 ag 33 | S1P4 agonist cf inactive | S1P1 agonist inactive
O=C(O)c1ccc(N=c2oc3cc(O)ccc3cc2C(=O)NCc2ccccc2)cc1	S1P4 ag 38 | S1P4 agonist cf inactive | S1P1 agonist inactive
Cc1nn(C)c(C)c1S(=O)(=O)N(CC(=O)Nc1ccc2c(c1)OCO2)c1ccc(C(C)C)cc1	none
Cc1cccc(OCC(=O)Nc2cccc(C(=O)NCC(C)C)c2)c1	none
CCN(CC)C(=O)C1CCCN(Cc2ccccc2)C1 (stereo unspecified)	S1P4 ag 22 | S1P4 agonist cf inactive | S1P1 agonist inactive
COCCNC(=S)Nc1ccc2nsnc2c1	S1P4 ag 12 | S1P4 agonist cf inactive | S1P1 agonist inactive
Cn1c(O)c(C=Nc2ccc(N3CCOCC3)cc2)c(=O)n(C)c1=S	S1P4 ag 30 | S1P4 agonist cf inactive | S1P1 agonist inactive
COc1ccc(NC(=O)CSc2nc3c(c(=O)n2-c2ccc(F)cc2)SCC3)c(OC)c1	S1P4 ag 13 | S1P4 agonist cf inactive | S1P1 agonist inactive
CC(C)N1CCN(Cc2cccs2)CC1CCO (stereo unspecified)	S1P4 ag 64 | S1P4 agonist cf inactive | S1P1 agonist inactive
COc1cc(OC)cc(C(=O)Nn2c(C)nc3ccccc3c2=O)c1	none
Cc1ccc(CN(c2ccc(C(=O)NCC3CCCO3)cc2)S(C)(=O)=O)cc1 (stereo unspecified)	S1P4 ag 30 | S1P4 agonist cf inactive | S1P1 agonist inactive
CC(C)/C=N/Nc1nc(-c2ccc(Br)cc2)cs1	S1P4 ag 34 | S1P4 agonist cf inactive | S1P1 agonist inactive
CCc1ccc(OC2=NS(=O)(=O)c3ccccc32)cc1	S1P4 ag 14 | S1P4 agonist cf inactive | S1P1 agonist inactive
Cc1ccc2c(c1)C(=C(C#N)C#N)C(=O)N2CCN1CCOCC1	none (no result: Hsp70 activator)
CCn1cc(CNC(=O)/C=C/c2cnn(C)c2)c(C)n1	S1P4 ag 36 | S1P4 agonist cf inactive | S1P1 agonist inactive
CN(C)CCCN(C(=O)CCc1ccccc1)c1nc2ccc(Cl)cc2s1	none
Cc1ccc(N/N=C(\C#N)C(N)=S)c(C)c1	S1P4 ag 20 | S1P4 agonist cf inactive | S1P1 agonist inactive
O=C(CCC(=O)NNC(=O)Cc1ccccc1)NCc1ccccc1	none
COc1cc2nc(CN(C)Cc3nc4ccccc4c(=O)[nH]3)[nH]c(=O)c2cc1OC	none
CCCNC(=O)Cn1nc([N+](=O)[O-])c([N+](=O)[O-])c1C	S1P4 ag 14 | S1P4 agonist cf inactive | S1P1 agonist inactive
COc1ccc(N=C2C(=O)Nc3ccccc32)cc1	none
COc1cccc(C(=O)N2CCN(C(=O)c3cccc(F)c3)CC2)c1	none
O=C(COC(=O)c1cccc(C(F)(F)F)c1)NCc1ccccc1	S1P4 ag 23 | S1P4 agonist cf inactive | S1P1 agonist inactive
O=C(c1cnc2ccc(Cl)cc2c1Cl)N1CCOCC1	S1P4 ag 26 | S1P4 agonist cf inactive | S1P1 agonist inactive
C=CCn1c(=O)[nH]c2nc3cc(N=CN(C)C)c(C)cc3nc2c1=O	none (no result: Hsp70 activator)
Cc1c(Nc2c3ccccc3nc3ccccc23)c(=O)n(-c2ccccc2)n1C	S1P4 ag 11 (no result: Hsp70 activator) | S1P4 agonist cf inactive | S1P1 agonist inactive
COc1cccc(CC(NC(C)=O)C(=O)NC2CCN(c3c(Cc4ccccc4)c(C)nc4ncnn34)CC2)c1OC (stereo unspecified)	S1P4 ag 14 | S1P4 agonist cf inactive | S1P1 agonist inactive
CCn1c(C)c(C(C)=O)c(N2CCCC2)nc1=S	S1P4 ag 17 | S1P4 agonist cf inactive | S1P1 agonist inactive
CCSc1nnc(-c2cc(Br)ccc2NC(C)=O)c(=O)[nH]1	none (no result: Hsp70 activator)
CCc1cccc(Nc2cc(C)nc3ncnn23)c1	S1P4 ag 156 | S1P4 agonist cf inactive | S1P1 agonist inactive
O=C(CSc1nc2c(c(C(F)(F)F)n1)CCc1ccccc1-2)NCc1ccco1	none
NC(=O)c1cc2ccc(O)cc2oc1=Nc1ccccc1	S1P4 ag 33 | S1P4 agonist cf inactive | S1P1 agonist inactive
O=C(Cn1cnc2ccccc2c1=O)Nc1cccc(-c2nnc3n2CCCCC3)c1	none
O=C(COC(=O)c1ccc(Br)cc1)NCc1ccccc1	S1P4 ag 15 | S1P4 agonist cf inactive | S1P1 agonist inactive
Clc1ccc(Cc2nnc(-c3ccccc3Br)o2)cc1	none
COc1ccc(C(=O)OCC(=O)Nc2sccc2C(N)=O)cc1OC	none (no result: Hsp70 activator)
NC(=O)CS(=O)(=O)c1ccc(Cl)cc1	S1P4 ag 25 | S1P4 agonist cf inactive | S1P1 agonist inactive
Cc1c(/C=N/n2cnnc2)c2ccccc2n1CCOc1ccc(Cl)cc1	none
CCC(=O)Nc1cc(-c2nn(C)c(=O)c3ccccc23)ccc1N1CCOCC1	none
CCCCN1C(=O)/C(=C/C=C2\SCCN2C)SC1=S	none
Cc1cc(Br)ccc1NC(=O)CNC(=O)CN1C(=O)NC2(CCCCCC2)C1=O	none
COC(=O)c1ccc(NC(=O)CCn2c(=O)oc3ccccc32)cc1	S1P4 ag 13 | S1P4 agonist cf inactive | S1P1 agonist inactive
Cc1ncc([N+](=O)[O-])n1CC(=O)NCCc1ccccc1	S1P4 ag 16 | S1P4 agonist cf inactive | S1P1 agonist inactive
O=C(c1cccs1)N1CCc2ccccc21	none
Cc1cc(C)cc(Nc2nc3ccccc3c(=O)[nH]2)c1	none
N#C/C(=C\c1ccc[nH]1)C(=O)NCC1CCCO1 (stereo unspecified)	none (no result: Hsp70 activator)
CC(=O)c1cccc(NC(=O)Nc2c(C)nn(C)c2C)c1	none
Cc1ccccc1NC(=S)NC(=O)c1cncc(Br)c1	S1P4 ag 16 | S1P4 agonist cf inactive | S1P1 agonist inactive
COc1cc(/C=N/N(C)C)cc(Br)c1O	S1P4 ag 39 (no result: Hsp70 activator) | S1P4 agonist cf inactive | S1P1 agonist inactive
CCOc1ccc(C2c3c(oc4ccccc4c3=O)C(=O)N2CCCN2CCOCC2)cc1 (stereo unspecified)	none
O=C(N/N=C/C=C/c1cccc([N+](=O)[O-])c1)C(O)c1ccccc1 (stereo unspecified)	none
Cc1nc(-c2cccc(NS(=O)(=O)c3cccc4ccccc34)c2)cs1	S1P4 ag 12 | S1P4 agonist cf inactive | S1P1 agonist inactive
Cc1ccc(Oc2nc3c(C)cccn3c(=O)c2/C=C(\C#N)C(N)=O)cc1	S1P4 ag 20 (no result: Hsp70 activator) | S1P4 agonist cf inactive | S1P1 agonist inactive
COc1ccc(CN(C2CCCC2)S(=O)(=O)c2ccc(-n3cnnn3)c(OC)c2)cc1OC	none
Cc1cccc[n+]1CC(=O)/C=C1\N(C)c2ccccc2C1(C)C	S1P4 ag 21 | S1P4 agonist cf inactive | S1P1 agonist inactive
CCc1cc(=O)oc2c(CN3CCN(C)CC3)c(O)c(Cl)cc12	S1P4 ag 11 | S1P4 agonist cf inactive | S1P1 agonist inactive
O=C(/C=C/c1ccc(F)cc1)NC(=S)N1CCN(c2ccccn2)CC1	none (no result: Hsp70 activator)

Source: PubChem (several laboratories)
